Here are results for 22 compounds from PubChem BioAssay.

SMILES strings stand for the structures. Unmarked numbers belong to inactive results. Activity calls are given as the source filed them. Rule as the data show it, unless noted: active = inhibition above about 25%; inactive = the rest.

The target in assay [1] is Nuclear receptor coactivator 3 (Homo sapiens) (UniProt Q9Y6Q9). Put plainly: SRC3 coactivator transcriptional activity inhibitors, confirmation, cell-based, luminescence, quadruplicate (AID 588792;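 active = mean inhibition over 43.08%, the solvent-only control mean plus 3 SD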;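 also: 0% = DMSO treated cells and 100% = gossypol at 36 µM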). Conditions: HEK293 GAL4-SRC3 luciferase reporter, at 3.6 µM, stronger effect = higher value. Background: Reporter assays use an easily measured gene product as a stand-in for the process of interest.
Nuclear receptor coactivator 3 (Homo sapiens), sequence (Q9Y6Q9 whole entry, looked up, the tested form may be a part): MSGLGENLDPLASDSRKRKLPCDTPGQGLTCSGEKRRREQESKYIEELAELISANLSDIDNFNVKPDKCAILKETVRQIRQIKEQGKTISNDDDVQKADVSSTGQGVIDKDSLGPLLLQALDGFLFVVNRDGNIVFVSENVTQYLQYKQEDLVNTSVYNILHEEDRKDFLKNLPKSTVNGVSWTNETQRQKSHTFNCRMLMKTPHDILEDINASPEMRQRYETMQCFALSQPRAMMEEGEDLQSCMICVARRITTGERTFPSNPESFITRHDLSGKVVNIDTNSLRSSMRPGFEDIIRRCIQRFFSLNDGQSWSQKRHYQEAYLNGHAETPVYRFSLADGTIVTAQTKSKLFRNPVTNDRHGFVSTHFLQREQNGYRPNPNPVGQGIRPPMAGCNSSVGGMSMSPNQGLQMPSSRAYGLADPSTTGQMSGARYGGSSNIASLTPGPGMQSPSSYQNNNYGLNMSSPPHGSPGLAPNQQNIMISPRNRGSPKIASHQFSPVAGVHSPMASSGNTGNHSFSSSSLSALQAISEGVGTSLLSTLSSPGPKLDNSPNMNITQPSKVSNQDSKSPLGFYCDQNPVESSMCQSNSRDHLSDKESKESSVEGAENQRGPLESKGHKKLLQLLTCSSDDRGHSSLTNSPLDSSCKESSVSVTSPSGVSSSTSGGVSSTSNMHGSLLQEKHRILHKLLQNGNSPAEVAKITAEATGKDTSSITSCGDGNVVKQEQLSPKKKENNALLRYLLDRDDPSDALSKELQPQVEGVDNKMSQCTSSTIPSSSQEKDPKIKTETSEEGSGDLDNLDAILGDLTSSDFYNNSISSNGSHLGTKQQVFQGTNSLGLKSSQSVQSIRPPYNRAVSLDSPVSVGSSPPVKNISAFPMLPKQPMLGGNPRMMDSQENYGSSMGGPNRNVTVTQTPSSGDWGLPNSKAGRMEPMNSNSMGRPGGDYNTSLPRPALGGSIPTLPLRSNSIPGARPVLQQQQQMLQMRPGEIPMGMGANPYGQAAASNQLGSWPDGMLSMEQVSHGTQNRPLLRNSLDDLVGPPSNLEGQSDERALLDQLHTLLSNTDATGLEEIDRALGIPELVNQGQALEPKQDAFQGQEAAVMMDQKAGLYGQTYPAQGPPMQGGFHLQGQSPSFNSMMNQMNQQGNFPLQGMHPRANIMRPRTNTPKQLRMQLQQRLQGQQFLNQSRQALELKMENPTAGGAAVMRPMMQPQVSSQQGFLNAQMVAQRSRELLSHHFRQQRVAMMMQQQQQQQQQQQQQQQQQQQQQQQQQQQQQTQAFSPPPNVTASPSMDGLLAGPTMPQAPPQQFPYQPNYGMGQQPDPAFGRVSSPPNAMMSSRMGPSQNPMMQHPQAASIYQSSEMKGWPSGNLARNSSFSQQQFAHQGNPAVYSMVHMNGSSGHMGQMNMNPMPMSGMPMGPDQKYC

Assay [2] deals with transactivating tegument protein VP16 (Human herpesvirus 1), Gal4-VP16 luciferase reporter. Briefly: VP16 transactivation inhibitors, counter-screen for SRC3 inhibitor project, cell-based, luminescence, high throughput (AID 588794; in the data active = inhibition above about 30%). Conditions: mammalian cells, VP16-driven luciferase reporter luminescence; at 3.6 µM; stronger effect = higher value.
Assay [3] deals with Nuclear receptor coactivator 1 (Homo sapiens) (UniProt Q15788). Briefly: SRC1 coactivator transcriptional activity inhibitors, confirmation, cell-based, luminescence, quadruplicate (AID 588820;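 active = mean inhibition above 46.68%, the untreated control wells mean plus 3 SD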;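 also: 0% = DMSO wells and 100% = gossypol 36 µM treated wells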). Conditions: HEK293 GAL4-SRC1 luciferase reporter, at 3.6 µM, stronger effect = higher value.
Nuclear receptor coactivator 1 (Homo sapiens), sequence (Q15788 whole entry, looked up, the tested form may be a part): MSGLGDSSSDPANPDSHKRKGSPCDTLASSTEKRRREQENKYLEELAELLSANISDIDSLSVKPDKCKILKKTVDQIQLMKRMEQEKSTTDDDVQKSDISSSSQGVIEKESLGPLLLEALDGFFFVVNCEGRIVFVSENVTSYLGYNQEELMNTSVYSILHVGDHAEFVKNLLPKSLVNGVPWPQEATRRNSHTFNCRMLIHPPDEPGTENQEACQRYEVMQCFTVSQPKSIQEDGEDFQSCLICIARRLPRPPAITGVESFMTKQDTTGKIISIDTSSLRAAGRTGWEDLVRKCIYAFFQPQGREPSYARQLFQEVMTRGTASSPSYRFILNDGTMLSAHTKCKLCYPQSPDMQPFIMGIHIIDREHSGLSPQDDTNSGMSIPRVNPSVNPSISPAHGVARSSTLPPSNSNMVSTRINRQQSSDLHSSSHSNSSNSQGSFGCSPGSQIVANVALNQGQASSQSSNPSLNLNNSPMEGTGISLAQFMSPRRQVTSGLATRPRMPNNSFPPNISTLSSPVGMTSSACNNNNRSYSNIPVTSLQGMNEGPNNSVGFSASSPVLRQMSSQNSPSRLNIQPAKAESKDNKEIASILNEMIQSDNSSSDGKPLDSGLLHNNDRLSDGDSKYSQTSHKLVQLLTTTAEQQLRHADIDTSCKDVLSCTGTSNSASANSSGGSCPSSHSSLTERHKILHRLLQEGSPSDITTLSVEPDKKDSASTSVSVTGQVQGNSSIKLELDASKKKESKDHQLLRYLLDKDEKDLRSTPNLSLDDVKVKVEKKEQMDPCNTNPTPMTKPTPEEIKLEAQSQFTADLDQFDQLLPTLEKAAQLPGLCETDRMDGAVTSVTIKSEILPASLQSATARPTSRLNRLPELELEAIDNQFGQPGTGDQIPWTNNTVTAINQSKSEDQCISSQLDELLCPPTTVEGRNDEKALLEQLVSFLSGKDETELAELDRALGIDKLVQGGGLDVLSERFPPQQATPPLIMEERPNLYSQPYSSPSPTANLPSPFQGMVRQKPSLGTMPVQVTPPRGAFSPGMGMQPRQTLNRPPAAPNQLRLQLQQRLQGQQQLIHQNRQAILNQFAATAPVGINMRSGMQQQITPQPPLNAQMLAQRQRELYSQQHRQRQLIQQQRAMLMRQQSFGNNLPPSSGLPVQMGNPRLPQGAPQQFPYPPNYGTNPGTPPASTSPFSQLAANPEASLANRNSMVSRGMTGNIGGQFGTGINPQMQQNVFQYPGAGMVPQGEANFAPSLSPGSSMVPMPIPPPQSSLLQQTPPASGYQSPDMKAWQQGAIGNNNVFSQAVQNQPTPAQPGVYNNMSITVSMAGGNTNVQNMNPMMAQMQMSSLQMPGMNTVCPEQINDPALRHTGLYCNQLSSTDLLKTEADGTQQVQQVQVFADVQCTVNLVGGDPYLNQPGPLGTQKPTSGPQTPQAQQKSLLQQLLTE
Assay [4] is described as follows: VP16 transactivation inhibitors, counter-screen for SRC1 inhibitor project, cell-based, luminescence, high throughput (AID 588824). The conditions noted are these: cell-based VP16 transactivation luciferase luminescence; at 3.6 µM; stronger effect = higher value. In general terms: The purpose of a counterscreen is to sort out artefacts and off-target activity.
In assay [5] the test system is transactivating tegument protein VP16 (Human herpesvirus 1). Briefly: VP16 transactivation reporter inhibitors, counter-screen for SRC2 inhibitor project, cell-based, luminescence, single concentration (AID 652007; in the data active = inhibition above about 36%). The conditions noted are these: cell-based VP16 transactivation luciferase reporter, at 8.9 µM, stronger effect = higher value.
Assay [6] concerns the target Nuclear receptor coactivator 2 (Homo sapiens) (UniProt Q15596). Put plainly: SRC2 coactivator transcriptional activity inhibitors, confirmation, cell-based, luminescence, HEK293, triplicate (AID 652008;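 active = mean inhibition above 46.5%, the solvent-only control mean plus 3 SD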;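 also: 0% = DMSO-treated cells and 100% = Gossypol at 36 µM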). The conditions noted are these: HEK293 GAL4-SRC2 luciferase reporter, at 8.9 µM, stronger effect = higher value.

Nuclear receptor coactivator 2 (Homo sapiens), sequence (Q15596 whole entry, looked up, the tested form may be a part): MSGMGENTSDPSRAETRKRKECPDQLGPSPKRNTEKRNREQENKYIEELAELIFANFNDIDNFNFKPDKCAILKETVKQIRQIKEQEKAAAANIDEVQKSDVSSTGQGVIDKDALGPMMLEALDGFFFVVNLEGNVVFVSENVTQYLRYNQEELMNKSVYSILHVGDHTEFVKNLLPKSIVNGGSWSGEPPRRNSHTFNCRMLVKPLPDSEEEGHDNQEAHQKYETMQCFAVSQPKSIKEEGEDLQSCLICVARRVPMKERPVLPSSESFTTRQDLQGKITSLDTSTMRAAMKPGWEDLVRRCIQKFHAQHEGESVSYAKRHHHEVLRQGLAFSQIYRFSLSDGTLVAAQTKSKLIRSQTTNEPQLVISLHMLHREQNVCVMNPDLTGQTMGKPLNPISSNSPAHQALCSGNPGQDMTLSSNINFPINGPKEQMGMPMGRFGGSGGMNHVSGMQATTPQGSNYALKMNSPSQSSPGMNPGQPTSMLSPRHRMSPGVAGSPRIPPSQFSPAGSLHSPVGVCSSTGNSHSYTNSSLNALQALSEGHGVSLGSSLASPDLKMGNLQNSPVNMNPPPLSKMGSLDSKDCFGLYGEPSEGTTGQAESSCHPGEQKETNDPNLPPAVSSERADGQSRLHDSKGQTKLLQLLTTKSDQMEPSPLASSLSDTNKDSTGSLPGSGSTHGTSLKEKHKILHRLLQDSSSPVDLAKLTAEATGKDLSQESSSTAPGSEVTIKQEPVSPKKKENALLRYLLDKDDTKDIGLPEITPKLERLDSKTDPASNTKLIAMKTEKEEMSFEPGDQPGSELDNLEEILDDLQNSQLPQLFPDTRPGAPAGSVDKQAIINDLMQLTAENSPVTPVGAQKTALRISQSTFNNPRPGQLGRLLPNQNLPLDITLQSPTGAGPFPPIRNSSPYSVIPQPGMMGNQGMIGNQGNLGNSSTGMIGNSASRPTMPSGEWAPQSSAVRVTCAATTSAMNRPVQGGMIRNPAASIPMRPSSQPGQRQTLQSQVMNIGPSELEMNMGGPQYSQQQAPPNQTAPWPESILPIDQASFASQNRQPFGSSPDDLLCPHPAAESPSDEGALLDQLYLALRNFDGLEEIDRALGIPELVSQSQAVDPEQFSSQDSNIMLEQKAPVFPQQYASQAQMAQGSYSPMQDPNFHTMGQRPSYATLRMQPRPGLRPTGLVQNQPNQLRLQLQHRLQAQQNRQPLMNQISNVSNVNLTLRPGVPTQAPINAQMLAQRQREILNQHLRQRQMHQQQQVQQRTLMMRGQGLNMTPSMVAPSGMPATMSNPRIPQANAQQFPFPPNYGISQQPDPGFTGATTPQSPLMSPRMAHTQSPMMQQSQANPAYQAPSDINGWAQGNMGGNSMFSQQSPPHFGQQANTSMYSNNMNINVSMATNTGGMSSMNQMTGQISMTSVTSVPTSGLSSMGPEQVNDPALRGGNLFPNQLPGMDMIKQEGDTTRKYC

The inhibition is the change of the read-out against control, counted positive when it falls. For `Cc1cc(Sc2nnc(/N=C/N(C)C)s2)c2ccccc2n1`, the inhibition in assay [1] is 9.12%; in assay [2] it was 40.5% (active); in assay [3], 2.4%; in assay [4] it was 33.8% (active); in assay [5], -8.53%; in assay [6] it was 24.6%.

Turning to `COCCNc1nc(Oc2cncc(Cl)c2)c2sccc2n1`, the inhibition in assay [1] is 42.1%; in assay [2], 29.7% (active); in assay [3], 44.3%; in assay [4], 32.8% (active); in assay [5], 16.6%; in assay [6], 45.5%.

In the case of `COc1ccc(Nc2ccnc3ccccc23)cc1`, the inhibition in assay [1] is 41.8%; in assay [2] it was 30.3% (active); in assay [3], 52.8% (active); in assay [4], 26.4% (active); in assay [5], -20.9%; in assay [6], 30%.

Turning to `COc1cncc(-c2cnc3sc(NCCc4ccccn4)nn23)c1`, the inhibition in assay [1] was 56.8% (active); in assay [2], 33.6% (active); in assay [3], 48.4% (active); in assay [4], 30.6% (active); in assay [5], 3.51%; in assay [6], 50.2% (active).

As to `CNc1ccc2ncc(-c3cccc(C(=O)N(C)C)c3)n2n1`, the inhibition in assay [1] was 72.2% (active); in assay [2], 62.2% (active); in assay [3] it was 72.4% (active); in assay [4] it was 60.8% (active); in assay [5], -12.3%; in assay [6], 42.7%.

For the compound `CC(C)c1ccc(/C=C2\SC(=S)N(CCC(=O)N3CCCCC3CCO)C2=O)cc1` (configuration not stated), the inhibition in assay [1] was 23.5%; in assay [2] it was -27.8%; in assay [3], 10.1%; in assay [4], -48.1%; in assay [5], -75%; in assay [6] it was 76.4% (active).

On to `c1csc(C2=Nn3c(nnc3-c3ccncc3)SC2)c1`, for which the inhibition in assay [1] was 72.9% (active); in assay [2], 58.1% (active); in assay [3] it was 67.9% (active); in assay [4] it was 50.8% (active); in assay [5], 29.6%; in assay [6] it was 62.6% (active).

Take `O=C(N/N=C/c1cc(Br)ccc1O)C(c1ccncc1)N1CCOCC1` (configuration not stated): the inhibition in assay [1] is 19.3%; in assay [2] it was 20.1%; in assay [3] it was 19.4%; in assay [4], 10.6%; in assay [5] it was 11.5%; in assay [6] it was 10.1%.

As for `CCCN1C=CC(=C2C(=O)c3ccccc3C2=O)C=C1`, the inhibition in assay [1] is 65.4% (active); in assay [2], 51.3% (active); in assay [3] it was -14.4%; in assay [4], 38% (active); in assay [5] it was 80.3% (active); in assay [6] it was 91.3% (active).

Take `CN(C)C=Nc1ncc2c3ccccc3n(CCN(C)C)c2c1C#N`: the inhibition in assay [1] is 48.6% (active); in assay [2], 29.9% (active); in assay [3], 48.9% (active); in assay [4], 33.2% (active); in assay [5], -1.55%; in assay [6], 9.25%.

For the compound `Brc1ccc2ncnc(Nc3ccc(N4CCOCC4)cc3)c2c1`, the inhibition was 57.9% (active) in assay [1]; 31.9% (active) in assay [2]; 59.7% (active) in assay [3]; 35.3% (active) in assay [4]; -2.24% in assay [5]; 39.9% in assay [6].

`Cc1ccc(-n2c(C)c([N+](=O)[O-])c3ccc(O)c(CN(C)C)c32)cc1`: the inhibition in assay [1] is 76.7% (active); in assay [2] it was 51.9% (active); in assay [3], 63.4% (active); in assay [4], 49.5% (active); in assay [5] it was 2.96%; in assay [6], 41.4%.

Regarding `O=C(NC1CCCCC1)C(c1cccnc1)N(C(=O)CCl)c1ccc(F)cc1` (configuration not stated), the inhibition is 78.3% (active) in assay [1]; 65.9% (active) in assay [2]; 20.8% in assay [3]; 65.1% (active) in assay [4]; 64.5% (active) in assay [5]; 64.8% (active) in assay [6].

For the compound `COc1ccc(-c2cc3nc(C)n(N)c(=O)c3s2)cc1`, the inhibition in assay [1] was 57.6% (active); in assay [2] it was 41.7% (active); in assay [3], 19.4%; in assay [4] it was 39.4% (active); in assay [5], 72% (active); in assay [6] it was 83.8% (active).

For `COc1ccc(C(=O)C(CN2CCOCC2)c2ccccc2)cc1` (configuration not stated), the inhibition was 1.7% in assay [1]; 20.9% in assay [2]; 0.8% in assay [3]; 20.6% in assay [4]; 6.4% in assay [5]; 35% in assay [6].

On to `NC(=O)c1sc2nc3c(c(-c4cccs4)c2c1N)CCCCC3`, for which the inhibition in assay [1] is 83.3% (active); in assay [2], 58.4% (active); in assay [3] it was 77.6% (active); in assay [4], 65% (active); in assay [5], 7.38%; in assay [6], 60.3% (active).

In the case of `CC(C)(C)c1ccc(C(=O)NCCOc2ccccc2F)cc1`, the inhibition in assay [1] was 10.1%; in assay [2], -2.97%; in assay [3], -61%; in assay [4] it was -47.6%; in assay [5], -20.4%; in assay [6], 47.8% (active).

`CCN(CC)c1ccc(/C=N/Nc2nc(C)cc(=O)[nH]2)c(O)c1`: the inhibition in assay [1] was 87.7% (active); in assay [2] it was 78.7% (active); in assay [3], 67.1% (active); in assay [4], 74.3% (active); in assay [5], -39.4%; in assay [6] it was 29.6%.

As to `Cc1ccc2nc(C(F)(F)F)c(C#N)c(N)c2c1`, the inhibition was 48.2% (active) in assay [1]; 9.27% in assay [2]; 27.6% in assay [3]; 2.5% in assay [4]; 1.92% in assay [5]; 50.1% (active) in assay [6].

Take `CS(=O)(=O)N(CCC#N)Cc1ccc(/C=C2\C(=O)Nc3ccccc32)o1`: the inhibition in assay [1] was 55.2% (active); in assay [2] it was 37.4% (active); in assay [3] it was 52.9% (active); in assay [4], 29.3% (active); in assay [5], 4.75%; in assay [6], 11.8%.

For the compound `COc1ccc(N(C(=O)CCl)C(C(=O)NC2CCCCC2)c2cccnc2)cc1` (configuration not stated), the inhibition was 75.7% (active) in assay [1]; 56.5% (active) in assay [2]; 38.8% in assay [3]; 51.5% (active) in assay [4]; 68.8% (active) in assay [5]; 69% (active) in assay [6].

For `Cc1csc(SCC(=O)Nc2cccc3nsnc23)n1`, the inhibition in assay [1] is 66.3% (active); in assay [2], 35.1% (active); in assay [3] it was 57.9% (active); in assay [4], 37.7% (active); in assay [5] it was -58.8%; in assay [6], 19.4%.
